# Results filed as inconclusive are left out. Unmarked numbers belong to inactive results. Active and inactive are the calls of the source. The call rests on the fitted dose curve; in most records, active means well fitted inhibition curve with a large enough effect; inconclusive means small, poorly fitted or top-dose-only effect; inactive means flat fitted curve, though single readings scatter.
# Test: BET inhibitor-based combinations targeting novel dependencies in MECOM-rearranged (r) AML: AML-194 cell line (AID 2202237; further: nearly all actives have a fitted effect of over 40% in size;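 on viability (% of control): plate controls were vehicle wells for no effect and wells without cells for full effect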)
# Settings: AML-194 (MECOM-r AML) viability, CellTiter-Glo, 48 h; series mostly up to 46 µM; viability (% of control): at the top concentration
# Outline: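 Each compound was tested at eleven concentrations on cells seeded at 500/well. After two days' incubation, ATP-based luminescence reported viability; responses relative to DMSO and blank wells yielded AUC and cell-line-centred Z-AUC.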
# Potency means the concentration at half of the fitted maximal effect.
SMILES,viability (% of control),Potency
Cc1cc(Nc2cc(N)ncn2)c(=O)n2c1C(=O)NC21CCCCC1,104% [at 15.6 µM],
C=CC(=O)N[C@H]1CCOC[C@H]1Nc1ncc2cc(-c3c(Cl)c(OC)cc(OC)c3Cl)ccc2n1,98.2%,
CCN(C(=O)c1ccccc1OC)c1cc2c(cc1N1CCNC[C@H]1C)n(C)c(=O)n2C,109%,
CN(C)C/C=C/C(=O)Nc1cc2c(Nc3ccc(F)c(Cl)c3)ncnc2cc1O[C@H]1CCOC1,,7.42 µM (active)
COc1cc(OC)c(/C=C/S(=O)(=O)Cc2ccc(OC)c(OP(=O)(O)O)c2)c(OC)c1,,0.118 µM (active)
Nc1nc(OC(c2ccc(-c3cccc(F)c3)cc2)C(F)(F)F)cc(-c2ccc(C[C@@H](N)C(=O)O)cc2)n1 (stereo not given in full),94.7%,
O=C1S/C(=C\c2ccc(OCc3cccc(B(O)O)c3)cc2)C(=O)N1Cc1ccc(F)cc1,87.5%,
Cc1ccc(-c2ncn(-c3ccc(Nc4nccc(-c5cccc(N6CCOCC6)c5)n4)cc3)n2)cn1,,2.95 µM (active)
CC1=C(/C=C/C(C)=C/C=C/C(C)=C/C=C/C=C(C)/C=C/C=C(C)/C=C/C2=C(C)CCCC2(C)C)C(C)(C)CCC1,92.1%,
CCOc1cc(/C=C2/C(=O)N(c3ccccc3)N=C2C)cc(Cl)c1OCC(=O)OC,95.5%,
C=CC(=O)Nc1cccc(Oc2nc(Nc3ccc(N4CCN(C)CC4)cc3)nc3ccsc23)c1,,14.8 µM (active)
Cc1ncsc1-c1ccc([C@H](C)NC(=O)[C@@H]2C[C@@H](O)CN2C(=O)[C@@H](NC(=O)COCCCOCCNC(=O)C[C@@H]2N=C(c3ccc(Cl)cc3)c3c(sc(C)c3C)-n3c(C)nnc32)C(C)(C)C)cc1,,0.186 µM (active)
O=c1sn(-c2cccc3ccccc23)c(=O)n1Cc1ccccc1,,14.8 µM (active)
CC(C)(C(=O)NCC(F)(F)C(F)(F)F)C(=O)N[C@@H]1C(=O)Nc2ccccc2-c2ccccc21,102%,
N#C/C(=C1/Nc2ccccc2S1)c1ccnc(OCc2ccc(CN3CCOCC3)cc2)n1,,20.9 µM (active)
CC1=NN(c2ccc(C(=O)O)cc2)C(=O)/C1=C/c1ccc(-c2cc(C)c(C)cc2[N+](=O)[O-])o1,101%,
CC#Cc1cncc(-c2ccc3c(c2)[C@@]2(N=C(C)C(N)=N2)C2(CCC(OC)CC2)C3)c1 (stereo not given in full),96.7%,
CN(C)CC[C@H](CSc1ccccc1)Nc1ccc(S(=O)(=O)NC(=O)c2ccc(N3CCN(Cc4ccccc4-c4ccc(Cl)cc4)CC3)cc2)cc1[N+](=O)[O-],,1.86 µM (active)
CC(C)(C)c1[nH]cnc1/C=c1\[nH]c(=O)/c(=C/c2ccccc2)[nH]c1=O,,0.0742 µM (active)
CC[C@H](C)C(=O)O[C@H]1C[C@H](O)C=C2C=C[C@H](C)[C@H](CC[C@@H](O)C[C@@H](O)CC(=O)O)[C@H]21,109%,
COc1cc(C)c(/C=C/C(C)=C/C=C/C(C)=C/C(=O)O)c(C)c1C,93.2%,
Cn1cc(C2=C(c3cn(C)c4cc([N+](=O)[O-])ccc34)C(=O)NC2=O)c2ccccc21,,0.417 µM (active)
CC1(N)CCN(c2cnc(-c3cccc(Cl)c3Cl)c(N)n2)CC1,98% [at 15.6 µM],
CCn1c(=O)c(-c2ccc(-c3cncc(C)n3)cc2Cl)cc2cnc(NCCC3CCN(C)CC3)nc21,89.1% [at 5.12 µM],
C[C@H]1CN(C2COC2)CCN1c1ccc(Nc2cc(-c3ccnc(N4CCn5c(cc6c5CC(C)(C)C6)C4=O)c3CO)cn(C)c2=O)nc1,103%,

# Reference: PubChem BioAssay (NCATS)
